Measured values reported in article PMC7862700, “An all-to-all approach to the identification of sequence-specific readers for epigenetic DNA modifications on cytosine”.

Key:
Test in all cases: DAPPL (digital affinity profiling via proximity ligation, sequencing); 10 mM Tris-HCl pH 7.5, 50 mM NaCl, 1 mM DTT, 4% glycerol, room temperature, 30 min; GST-TFs on glutathione beads, 16-mer random dsDNA library, 0.1% formaldehyde crosslink after washing; high values mean tight binding
[1] = biological target: T1, FLI1 (Homo sapiens, UniProt Q01543 1-452); conditions: protein: recombinant; tags: N-terminal GST; dsDNA, one strand shown
T1 sequence: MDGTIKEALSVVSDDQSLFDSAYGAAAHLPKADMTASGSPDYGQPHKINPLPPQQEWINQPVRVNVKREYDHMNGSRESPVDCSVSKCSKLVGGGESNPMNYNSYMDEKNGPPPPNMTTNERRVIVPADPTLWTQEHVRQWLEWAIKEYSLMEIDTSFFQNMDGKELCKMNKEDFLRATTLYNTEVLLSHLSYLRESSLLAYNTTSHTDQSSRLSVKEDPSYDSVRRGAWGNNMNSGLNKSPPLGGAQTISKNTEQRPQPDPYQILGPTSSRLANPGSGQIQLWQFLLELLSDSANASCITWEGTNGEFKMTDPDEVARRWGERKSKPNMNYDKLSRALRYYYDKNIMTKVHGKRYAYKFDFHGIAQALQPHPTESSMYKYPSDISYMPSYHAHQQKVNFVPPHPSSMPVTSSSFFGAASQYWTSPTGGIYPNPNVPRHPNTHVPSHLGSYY
How it was run: (§1)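 Binding signal is each hexamer's read frequency for a factor divided by its frequency in the tag-only sample. The factors were GST-fused human transcription factors from yeast, captured on glutathione beads, DNA-barcoded and pooled with that sample. Pools were incubated with 200 nmole of a random double-stranded 16-mer DNA library in Tris/NaCl/DTT/glycerol buffer at room temperature for 30 min, then washed, crosslinked with 0.1% formaldehyde, proximity-ligated with BsaI/T4 ligase (1 h, 37 °C), PCR-amplified and sequenced on an Illumina NextSeq500.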

[2] = biological target: T2, ELK1 (Homo sapiens, UniProt P19419 1-428); conditions: protein: recombinant; tags: N-terminal GST; dsDNA, one strand shown
T2 sequence: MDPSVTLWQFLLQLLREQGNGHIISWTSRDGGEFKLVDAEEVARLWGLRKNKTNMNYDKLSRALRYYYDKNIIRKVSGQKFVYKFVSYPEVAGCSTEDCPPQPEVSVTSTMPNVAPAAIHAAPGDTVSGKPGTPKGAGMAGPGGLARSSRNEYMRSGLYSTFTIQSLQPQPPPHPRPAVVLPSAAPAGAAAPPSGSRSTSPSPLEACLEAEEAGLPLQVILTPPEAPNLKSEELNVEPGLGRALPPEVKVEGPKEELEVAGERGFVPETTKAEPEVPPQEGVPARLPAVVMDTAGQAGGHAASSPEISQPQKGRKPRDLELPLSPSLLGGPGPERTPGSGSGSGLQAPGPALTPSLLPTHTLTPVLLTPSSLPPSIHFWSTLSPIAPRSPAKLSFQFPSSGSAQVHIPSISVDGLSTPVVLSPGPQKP
How it was run: as §1

[3] = biological target: T3, GABPA (Homo sapiens, UniProt Q06546 1-454); conditions: protein: recombinant; tags: N-terminal GST; dsDNA, one strand shown
T3 sequence: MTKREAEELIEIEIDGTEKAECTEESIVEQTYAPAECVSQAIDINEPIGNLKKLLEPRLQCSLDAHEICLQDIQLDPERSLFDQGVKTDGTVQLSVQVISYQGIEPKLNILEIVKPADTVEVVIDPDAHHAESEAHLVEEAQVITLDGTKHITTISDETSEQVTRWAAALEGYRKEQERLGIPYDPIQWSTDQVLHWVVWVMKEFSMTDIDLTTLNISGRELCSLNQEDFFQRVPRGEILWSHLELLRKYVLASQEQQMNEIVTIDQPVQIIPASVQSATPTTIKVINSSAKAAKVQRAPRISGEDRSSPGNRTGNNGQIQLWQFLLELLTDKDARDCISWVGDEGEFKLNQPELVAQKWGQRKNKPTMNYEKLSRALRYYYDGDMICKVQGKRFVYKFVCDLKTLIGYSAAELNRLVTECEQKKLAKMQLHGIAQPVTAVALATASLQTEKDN
How it was run: as §1

[4] = biological target: T4, ERG (Homo sapiens, UniProt P11308 1-479); conditions: protein: recombinant; tags: N-terminal GST; dsDNA, one strand shown
T4 sequence: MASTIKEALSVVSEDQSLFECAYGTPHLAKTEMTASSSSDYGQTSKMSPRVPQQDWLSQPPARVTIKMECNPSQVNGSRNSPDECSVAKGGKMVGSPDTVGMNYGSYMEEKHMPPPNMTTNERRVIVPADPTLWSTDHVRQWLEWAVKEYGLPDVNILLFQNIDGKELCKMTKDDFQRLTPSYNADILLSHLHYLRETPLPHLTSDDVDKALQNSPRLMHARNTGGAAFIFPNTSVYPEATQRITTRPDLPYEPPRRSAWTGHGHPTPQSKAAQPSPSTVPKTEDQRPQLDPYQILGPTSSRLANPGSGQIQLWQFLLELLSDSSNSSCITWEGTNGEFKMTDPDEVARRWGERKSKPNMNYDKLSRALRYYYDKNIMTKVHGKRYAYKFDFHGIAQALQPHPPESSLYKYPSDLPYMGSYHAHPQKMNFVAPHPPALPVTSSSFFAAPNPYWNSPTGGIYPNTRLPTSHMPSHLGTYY
How it was run: as §1

[5] = biological target: ELF1 (Homo sapiens, UniProt P32519 1-619); conditions: protein: recombinant; tags: N-terminal GST; dsDNA, one strand shown
How it was run: as §1

[6] = biological target: T5, EHF (Homo sapiens, UniProt Q9NZC4 1-300); conditions: protein: recombinant; tags: N-terminal GST; dsDNA, one strand shown
T5 sequence: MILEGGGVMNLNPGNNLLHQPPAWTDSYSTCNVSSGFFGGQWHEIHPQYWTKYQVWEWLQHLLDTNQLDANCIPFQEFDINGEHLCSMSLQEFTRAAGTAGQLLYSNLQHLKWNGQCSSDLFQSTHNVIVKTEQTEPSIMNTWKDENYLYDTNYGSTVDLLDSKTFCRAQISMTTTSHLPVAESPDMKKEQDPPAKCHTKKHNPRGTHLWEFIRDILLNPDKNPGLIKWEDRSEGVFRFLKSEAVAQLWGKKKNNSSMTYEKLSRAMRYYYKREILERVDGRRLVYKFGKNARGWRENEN
How it was run: as §1

[7] = biological target: SPI1 (Homo sapiens, UniProt P17947 1-270); conditions: protein: recombinant; tags: N-terminal GST; dsDNA, one strand shown
How it was run: as §1

[8] = biological target: SPIB (Homo sapiens, UniProt Q01892 1-262); conditions: protein: recombinant; tags: N-terminal GST; dsDNA, one strand shown
How it was run: as §1

[9] = biological target: T6, ELK3 (Homo sapiens, UniProt P41970 1-407); conditions: protein: recombinant; tags: N-terminal GST; dsDNA, one strand shown
T6 sequence: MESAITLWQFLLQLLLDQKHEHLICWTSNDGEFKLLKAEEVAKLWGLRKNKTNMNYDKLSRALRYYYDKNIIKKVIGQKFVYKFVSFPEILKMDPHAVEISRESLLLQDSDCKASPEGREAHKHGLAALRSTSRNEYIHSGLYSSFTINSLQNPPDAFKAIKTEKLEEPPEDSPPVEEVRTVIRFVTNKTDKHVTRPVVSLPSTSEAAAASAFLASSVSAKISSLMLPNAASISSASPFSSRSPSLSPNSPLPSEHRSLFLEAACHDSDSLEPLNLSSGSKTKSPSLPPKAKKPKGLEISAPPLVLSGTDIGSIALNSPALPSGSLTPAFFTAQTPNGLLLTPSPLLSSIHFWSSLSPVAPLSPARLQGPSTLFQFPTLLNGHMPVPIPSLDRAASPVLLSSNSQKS
How it was run: as §1

[10] = biological target: T7, FEV (Homo sapiens, UniProt Q99581 1-238); conditions: protein: recombinant; tags: N-terminal GST; dsDNA, one strand shown
T7 sequence: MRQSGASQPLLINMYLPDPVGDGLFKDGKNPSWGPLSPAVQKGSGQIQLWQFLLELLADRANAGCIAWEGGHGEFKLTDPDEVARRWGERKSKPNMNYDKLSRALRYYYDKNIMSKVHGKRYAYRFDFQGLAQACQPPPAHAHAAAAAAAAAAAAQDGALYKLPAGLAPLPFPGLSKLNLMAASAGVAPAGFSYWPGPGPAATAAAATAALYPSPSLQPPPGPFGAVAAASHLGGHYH
How it was run: as §1

[11] = biological target: ETV5 (Homo sapiens, UniProt P41161 1-510); conditions: protein: recombinant; tags: N-terminal GST; dsDNA, one strand shown
How it was run: as §1

[12] = biological target: HSF1 (Homo sapiens, UniProt Q00613 1-529); conditions: protein: recombinant; tags: N-terminal GST; chain copies: 3; dsDNA, one strand shown
How it was run: as §1

[13] = biological target: T8, SPIC (Homo sapiens, UniProt Q8N5J4 1-248); conditions: protein: recombinant; tags: N-terminal GST; dsDNA, one strand shown
T8 sequence: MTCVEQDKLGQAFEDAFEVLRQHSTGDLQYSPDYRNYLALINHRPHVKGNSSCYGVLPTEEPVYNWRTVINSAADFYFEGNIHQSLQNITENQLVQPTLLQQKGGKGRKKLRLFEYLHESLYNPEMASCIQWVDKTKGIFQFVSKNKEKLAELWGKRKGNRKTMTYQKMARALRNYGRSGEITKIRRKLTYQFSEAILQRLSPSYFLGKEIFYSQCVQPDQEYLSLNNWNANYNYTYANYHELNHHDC
How it was run: as §1

[14] = biological target: ELF4 (Homo sapiens, UniProt Q99607 1-663); conditions: protein: recombinant; tags: N-terminal GST; dsDNA, one strand shown
How it was run: as §1

[15] = biological target: T9, ELK4 (Homo sapiens, UniProt P28324-2 1-405); conditions: protein: recombinant; tags: N-terminal GST; dsDNA, one strand shown
T9 sequence: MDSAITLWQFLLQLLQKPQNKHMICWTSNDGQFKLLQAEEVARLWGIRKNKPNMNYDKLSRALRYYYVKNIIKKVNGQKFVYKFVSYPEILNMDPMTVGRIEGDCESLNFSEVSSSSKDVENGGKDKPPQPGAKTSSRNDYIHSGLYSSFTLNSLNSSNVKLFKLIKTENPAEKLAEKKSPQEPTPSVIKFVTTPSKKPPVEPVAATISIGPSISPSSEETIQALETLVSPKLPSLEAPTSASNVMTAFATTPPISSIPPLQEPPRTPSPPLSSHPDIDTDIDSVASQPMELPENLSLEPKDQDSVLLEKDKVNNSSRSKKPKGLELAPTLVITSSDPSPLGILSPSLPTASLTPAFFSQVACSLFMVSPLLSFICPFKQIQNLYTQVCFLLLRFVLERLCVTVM
How it was run: as §1

[16] = biological target: T10, ETV2 (Homo sapiens, UniProt O00321 1-342); conditions: protein: recombinant; tags: N-terminal GST; dsDNA, one strand shown
T10 sequence: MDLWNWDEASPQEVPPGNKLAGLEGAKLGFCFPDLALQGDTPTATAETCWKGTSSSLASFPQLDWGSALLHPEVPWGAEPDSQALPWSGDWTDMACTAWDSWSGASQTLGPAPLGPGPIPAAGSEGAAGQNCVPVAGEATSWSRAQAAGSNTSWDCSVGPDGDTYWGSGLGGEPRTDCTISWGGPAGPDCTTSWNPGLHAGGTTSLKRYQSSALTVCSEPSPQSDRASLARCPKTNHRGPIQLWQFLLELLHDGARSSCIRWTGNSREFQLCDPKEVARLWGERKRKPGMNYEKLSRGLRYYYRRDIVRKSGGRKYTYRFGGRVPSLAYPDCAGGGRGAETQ
How it was run: as §1

[17] = biological target: T11, ELF3 (Homo sapiens, UniProt P78545 1-371); conditions: protein: recombinant; tags: N-terminal GST; dsDNA, one strand shown
T11 sequence: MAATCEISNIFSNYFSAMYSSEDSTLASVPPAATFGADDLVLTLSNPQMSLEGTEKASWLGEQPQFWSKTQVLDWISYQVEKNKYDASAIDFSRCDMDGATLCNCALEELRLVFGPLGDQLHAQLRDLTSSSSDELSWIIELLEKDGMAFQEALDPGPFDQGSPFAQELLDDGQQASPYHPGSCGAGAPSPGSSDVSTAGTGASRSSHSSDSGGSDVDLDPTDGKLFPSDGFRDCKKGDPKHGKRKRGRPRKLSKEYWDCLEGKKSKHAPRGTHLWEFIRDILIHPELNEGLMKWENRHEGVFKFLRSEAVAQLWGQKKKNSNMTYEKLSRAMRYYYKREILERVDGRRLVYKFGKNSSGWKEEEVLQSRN
How it was run: as §1

[18] = biological target: CRX (Homo sapiens, UniProt O43186 1-299); conditions: protein: recombinant; tags: N-terminal GST; dsDNA, one strand shown
How it was run: as §1

[19] = biological target: ETV1 (Homo sapiens, UniProt P50549 1-477); conditions: protein: recombinant; tags: N-terminal GST; dsDNA, one strand shown
How it was run: as §1

ELF4, sequence (Q99607 whole entry): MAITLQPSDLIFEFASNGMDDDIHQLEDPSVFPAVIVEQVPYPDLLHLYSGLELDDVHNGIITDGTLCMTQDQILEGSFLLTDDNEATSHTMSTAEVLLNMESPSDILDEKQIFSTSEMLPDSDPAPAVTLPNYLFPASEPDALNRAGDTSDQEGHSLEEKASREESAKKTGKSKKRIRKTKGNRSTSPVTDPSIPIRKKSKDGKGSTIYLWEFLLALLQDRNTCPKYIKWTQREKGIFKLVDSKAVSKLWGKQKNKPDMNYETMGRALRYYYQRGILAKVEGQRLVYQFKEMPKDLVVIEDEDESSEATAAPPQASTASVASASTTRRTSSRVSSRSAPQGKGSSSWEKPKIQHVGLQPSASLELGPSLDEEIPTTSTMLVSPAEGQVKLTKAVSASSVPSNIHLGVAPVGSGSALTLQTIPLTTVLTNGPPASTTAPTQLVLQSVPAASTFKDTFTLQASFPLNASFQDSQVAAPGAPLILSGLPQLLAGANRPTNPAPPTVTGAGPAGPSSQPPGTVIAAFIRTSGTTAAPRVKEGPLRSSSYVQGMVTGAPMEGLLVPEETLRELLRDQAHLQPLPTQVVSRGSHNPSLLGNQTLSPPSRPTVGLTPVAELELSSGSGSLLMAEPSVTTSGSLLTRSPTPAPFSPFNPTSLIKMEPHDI
ELF1, sequence (P32519 whole entry): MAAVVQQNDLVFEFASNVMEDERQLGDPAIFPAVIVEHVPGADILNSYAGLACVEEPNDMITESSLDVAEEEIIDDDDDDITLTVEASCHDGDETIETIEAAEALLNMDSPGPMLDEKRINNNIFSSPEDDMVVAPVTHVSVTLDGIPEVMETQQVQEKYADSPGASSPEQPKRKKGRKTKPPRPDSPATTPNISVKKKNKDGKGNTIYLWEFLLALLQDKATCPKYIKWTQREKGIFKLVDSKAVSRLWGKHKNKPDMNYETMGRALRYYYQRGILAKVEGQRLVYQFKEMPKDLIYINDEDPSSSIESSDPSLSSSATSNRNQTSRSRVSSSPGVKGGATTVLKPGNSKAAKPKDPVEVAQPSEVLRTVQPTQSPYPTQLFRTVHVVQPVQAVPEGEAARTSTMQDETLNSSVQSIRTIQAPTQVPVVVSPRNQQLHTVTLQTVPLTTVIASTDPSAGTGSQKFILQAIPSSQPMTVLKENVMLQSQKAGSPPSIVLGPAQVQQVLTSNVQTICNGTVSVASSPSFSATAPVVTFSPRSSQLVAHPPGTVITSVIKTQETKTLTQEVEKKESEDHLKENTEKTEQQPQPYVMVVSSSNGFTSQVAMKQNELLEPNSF
HSF1, sequence (Q00613 whole entry): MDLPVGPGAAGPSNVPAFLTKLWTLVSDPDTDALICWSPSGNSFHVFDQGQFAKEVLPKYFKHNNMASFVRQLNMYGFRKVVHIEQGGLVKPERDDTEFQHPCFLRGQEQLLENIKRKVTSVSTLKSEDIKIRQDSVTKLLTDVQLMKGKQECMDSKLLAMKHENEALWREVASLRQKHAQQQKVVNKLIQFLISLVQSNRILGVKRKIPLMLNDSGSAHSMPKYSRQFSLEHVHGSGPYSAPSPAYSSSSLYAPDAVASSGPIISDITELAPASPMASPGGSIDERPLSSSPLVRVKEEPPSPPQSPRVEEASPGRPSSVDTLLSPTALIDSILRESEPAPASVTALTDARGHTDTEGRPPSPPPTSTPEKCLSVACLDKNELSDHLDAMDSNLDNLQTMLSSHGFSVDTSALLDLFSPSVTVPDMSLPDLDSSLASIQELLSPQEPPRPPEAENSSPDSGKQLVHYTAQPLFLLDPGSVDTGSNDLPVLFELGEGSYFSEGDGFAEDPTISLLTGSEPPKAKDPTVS
SPIB, sequence (Q01892 whole entry): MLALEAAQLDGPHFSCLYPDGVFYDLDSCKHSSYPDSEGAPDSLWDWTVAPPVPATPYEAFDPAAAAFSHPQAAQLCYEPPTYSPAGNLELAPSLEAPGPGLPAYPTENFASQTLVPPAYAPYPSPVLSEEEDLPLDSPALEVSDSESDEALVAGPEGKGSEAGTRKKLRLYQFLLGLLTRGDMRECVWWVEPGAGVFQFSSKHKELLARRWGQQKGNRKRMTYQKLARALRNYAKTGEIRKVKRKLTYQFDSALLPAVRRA
CRX, sequence (O43186 whole entry): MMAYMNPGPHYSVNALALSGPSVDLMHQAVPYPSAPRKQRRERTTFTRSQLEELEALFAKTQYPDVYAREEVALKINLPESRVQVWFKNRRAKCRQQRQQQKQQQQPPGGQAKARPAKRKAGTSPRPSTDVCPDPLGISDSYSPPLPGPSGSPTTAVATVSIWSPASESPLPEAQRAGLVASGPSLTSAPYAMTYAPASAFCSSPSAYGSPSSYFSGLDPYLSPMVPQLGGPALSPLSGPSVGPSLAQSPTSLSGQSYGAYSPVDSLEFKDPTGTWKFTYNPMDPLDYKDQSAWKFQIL
ETV1, sequence (P50549 whole entry): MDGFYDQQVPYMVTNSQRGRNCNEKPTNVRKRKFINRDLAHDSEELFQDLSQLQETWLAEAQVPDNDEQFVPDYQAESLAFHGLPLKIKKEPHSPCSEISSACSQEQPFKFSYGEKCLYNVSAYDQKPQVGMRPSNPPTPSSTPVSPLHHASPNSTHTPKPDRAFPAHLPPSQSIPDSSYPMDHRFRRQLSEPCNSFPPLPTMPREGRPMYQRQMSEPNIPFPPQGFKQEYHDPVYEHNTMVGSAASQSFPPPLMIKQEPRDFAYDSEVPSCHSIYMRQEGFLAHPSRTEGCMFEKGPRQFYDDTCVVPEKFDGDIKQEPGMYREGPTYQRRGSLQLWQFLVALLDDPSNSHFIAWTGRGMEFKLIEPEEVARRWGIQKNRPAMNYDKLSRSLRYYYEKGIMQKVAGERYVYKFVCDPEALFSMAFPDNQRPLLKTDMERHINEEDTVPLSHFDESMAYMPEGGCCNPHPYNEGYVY
ETV5, sequence (P41161 whole entry): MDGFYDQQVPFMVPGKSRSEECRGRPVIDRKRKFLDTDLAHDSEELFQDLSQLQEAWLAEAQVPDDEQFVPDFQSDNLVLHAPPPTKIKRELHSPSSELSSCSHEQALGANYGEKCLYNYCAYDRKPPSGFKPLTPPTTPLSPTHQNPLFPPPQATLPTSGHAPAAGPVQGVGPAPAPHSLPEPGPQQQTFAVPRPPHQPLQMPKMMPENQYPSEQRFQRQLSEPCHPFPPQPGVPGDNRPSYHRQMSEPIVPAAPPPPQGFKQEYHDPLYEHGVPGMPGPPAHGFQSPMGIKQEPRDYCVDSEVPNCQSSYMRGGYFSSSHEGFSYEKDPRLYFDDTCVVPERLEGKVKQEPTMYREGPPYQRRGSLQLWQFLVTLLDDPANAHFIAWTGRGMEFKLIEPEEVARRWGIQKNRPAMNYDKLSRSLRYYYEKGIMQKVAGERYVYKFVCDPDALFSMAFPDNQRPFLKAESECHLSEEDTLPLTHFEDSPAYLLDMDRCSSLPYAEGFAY

Sequence: AAATTA
- binding signal [1]: 1.27 fold enrichment (6-mer frequency, TF over GST control)
- binding signal [2]: 1.18 fold enrichment (6-mer frequency, TF over GST control)
- binding signal [3]: 1.29 fold enrichment (6-mer frequency, TF over GST control)
- binding signal [4]: 1.28 fold enrichment (6-mer frequency, TF over GST control)
- binding signal [5]: 1.29 fold enrichment (6-mer frequency, TF over GST control)
- binding signal [6]: 1.19 fold enrichment (6-mer frequency, TF over GST control)
- binding signal [7]: 1.22 fold enrichment (6-mer frequency, TF over GST control)
- binding signal [8]: 1.26 fold enrichment (6-mer frequency, TF over GST control)
- binding signal [9]: 1.29 fold enrichment (6-mer frequency, TF over GST control)
- binding signal [10]: 1.19 fold enrichment (6-mer frequency, TF over GST control)
- binding signal [11]: 1.26 fold enrichment (6-mer frequency, TF over GST control)
- binding signal [12]: 1.44 fold enrichment (6-mer frequency, TF over GST control)
- binding signal [13]: 1.21 fold enrichment (6-mer frequency, TF over GST control)
- binding signal [14]: 1.23 fold enrichment (6-mer frequency, TF over GST control)
- binding signal [15]: 1.28 fold enrichment (6-mer frequency, TF over GST control)
- binding signal [16]: 1.4 fold enrichment (6-mer frequency, TF over GST control)
- binding signal [17]: 1.31 fold enrichment (6-mer frequency, TF over GST control)
- binding signal [18]: 1.65 fold enrichment (6-mer frequency, TF over GST control)
- binding signal [19]: 1.2 fold enrichment (6-mer frequency, TF over GST control)
